In publication PMC4336329 (PLoS ONE, 2015):
Hit rate of the full screen: of about 310,000 compounds, about 14,000 (4.5%) showed an effect of 50% or more. Effects have a minus sign here. The entries come from a sample that favours strong results as a whole.

Biological target: human ether-à-go-go-related gene (hERG) potassium channel (human, UniProt Q12809)
Test: primary screen, population patch clamp on CHO cells stably expressing hERG; higher = less effect of the substance
Description: Briefly, Chinese hamster ovary (CHO) cells stably expressing the hERG channel were dislodged from tissue culture flasks and dispensed into PPC plates. […] During the recording, background leak currents were estimated by a 100 ms step to -80 mV from an initial holding potential of -70 mV and subtracted from the subsequent current measurement. The campaign was conducted in two phases using slight differences in recording protocol. In the first phase, the initial voltage pulse used a 100 ms step to -30 mV from a holding potential of -70 mV, a 2 s conditioning step to +25 mV, and a 2 s test step to -30 mV. During the second phase of the screen, the potential during the conditioning step was raised to +45 mV. In both phases of the campaign, a secondary voltage pulse was applied using the same parameters as the second phase initial pulse. The initial and secondary pulses were applied in the absence of compound, and upon application of 1 μM and 10 μM test concentrations. […]
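Further: peak tail current of the secondary pulse compared with the same well before compound.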

human ether-à-go-go-related gene (hERG) potassium channel, sequence (Q12809 whole entry, looked up): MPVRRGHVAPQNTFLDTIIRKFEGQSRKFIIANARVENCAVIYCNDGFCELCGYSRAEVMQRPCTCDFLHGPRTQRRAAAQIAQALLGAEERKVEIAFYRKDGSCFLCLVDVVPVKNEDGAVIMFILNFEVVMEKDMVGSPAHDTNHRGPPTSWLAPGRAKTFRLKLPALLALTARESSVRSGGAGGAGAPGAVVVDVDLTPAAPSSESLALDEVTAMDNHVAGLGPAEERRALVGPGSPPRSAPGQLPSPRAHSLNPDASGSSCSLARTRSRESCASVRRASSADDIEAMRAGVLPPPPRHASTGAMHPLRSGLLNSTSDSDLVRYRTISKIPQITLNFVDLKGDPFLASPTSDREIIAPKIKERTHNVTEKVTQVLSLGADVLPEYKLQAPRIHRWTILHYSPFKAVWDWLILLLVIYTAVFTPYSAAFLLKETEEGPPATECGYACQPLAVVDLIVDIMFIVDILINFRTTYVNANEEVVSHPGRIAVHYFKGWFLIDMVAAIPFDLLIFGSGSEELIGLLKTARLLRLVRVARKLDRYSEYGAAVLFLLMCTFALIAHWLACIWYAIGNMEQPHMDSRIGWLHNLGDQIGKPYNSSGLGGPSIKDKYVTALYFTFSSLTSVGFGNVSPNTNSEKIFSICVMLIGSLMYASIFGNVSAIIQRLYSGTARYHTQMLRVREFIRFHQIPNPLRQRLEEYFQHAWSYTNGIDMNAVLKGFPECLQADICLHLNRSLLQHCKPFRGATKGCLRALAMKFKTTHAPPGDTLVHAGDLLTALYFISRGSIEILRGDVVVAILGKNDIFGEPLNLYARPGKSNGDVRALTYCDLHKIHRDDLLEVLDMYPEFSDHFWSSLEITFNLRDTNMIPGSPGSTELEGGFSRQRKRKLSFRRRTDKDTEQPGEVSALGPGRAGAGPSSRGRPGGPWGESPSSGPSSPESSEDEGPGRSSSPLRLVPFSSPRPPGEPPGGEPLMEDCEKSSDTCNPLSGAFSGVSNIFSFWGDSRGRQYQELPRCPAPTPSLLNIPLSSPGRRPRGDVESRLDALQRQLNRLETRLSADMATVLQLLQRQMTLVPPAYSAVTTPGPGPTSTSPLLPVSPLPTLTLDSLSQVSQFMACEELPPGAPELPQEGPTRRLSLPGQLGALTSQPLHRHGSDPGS

Compound	hERG current change (%, negative = inhibition) at 10uM [%]
COc1ccc(-n2cnnc2SCC(=O)Nc2cccc(S(=O)(=O)N3CCCCC3)c2)cc1	-18.5
CCN1Cc2c(/C=C/c3ccccc3)nc3ccc(OC)cc3c2N(c2cccc(Cl)c2)C1	-12.5
CC(C)[NH+]1CCC2(CC1)C(C#N)=C(N)NC([S-])=C2C#N	-4.59
C=CCn1c(=O)c(C=Nc2c(OC)cccc2[N+](=O)[O-])c(O)n(CCCC)c1=O	-23.8
COc1cc2cc(CN(C(=O)Nc3ccccc3)C3CCCC3)c(=O)[nH]c2cc1OC	-44.2
c1ccc(CCn2nnnc2C(c2cccnc2)N2CCN(c3nc4ccccc4s3)CC2)cc1 (stereo not drawn)	-58.7
O=C(Nc1ccccc1)NC1CCN(Cc2ccccc2)CC1	-39.4
C#CCOCCOCCOCCNc1nc(N2CCN(C(=O)[C@H](CCCCN)n3cc(C(N)[C@H](C)CC)nn3)CC2)nc(N2CCN(C(=O)[C@H](CCC(=O)O)n3cc(C(N)[C@H](C)CC)nn3)CC2)n1.Cl (stereo partly drawn)	13.5
CCCCN(C)C1CCN(C(=S)Nc2ccc(OCC)cc2)CC1	-76.7
O=C(Nc1ccccc1)N1CCCc2ccccc21	-79.2
Cc1ccc(Nc2nnc(SCC(=O)Nc3ccccc3[N+](=O)[O-])s2)cc1	7.88
Cc1ccc(C(=O)NC(C)(COc2nonc2C)COc2nonc2C)cc1	-40
CC1CCCC(C)N1CC(O)COCc1ccccc1F.Cl (stereo not drawn)	13.2
CSc1ccccc1C(=O)N1CCC(CCC(=O)NC2CC2)CC1	11.6
OC1(c2cccs2)CN(c2ccc(Cl)cc2)C2=[N+]1CCCS2.[Br-] (stereo not drawn)	-73.6
COc1ccc(C)cc1S(=O)(=O)NC1CCCCC1C (stereo not drawn)	5.07
Cc1ccc(C)c2[nH]c(=O)c(CN(Cc3cccs3)C(=S)NCc3ccco3)cc12	-33
CN(C)S(=O)(=O)NCC1CCCN(Cc2ccc(-c3ccccc3)cc2)C1 (stereo not drawn)	-50.8
CCc1nnc(NC(=O)C(NC(=O)c2ccccc2Cl)C(C)C)s1 (stereo not drawn)	0.192
CC1CCCCC1NC(=O)c1ccc2c(c1)OCCO2 (stereo not drawn)	3.51
CC1CCCN(C(=O)c2ccc(Cl)c(S(=O)(=O)N3CCCCCC3)c2)C1 (stereo not drawn)	-76.3
Nc1nc2ccccc2cc1S(=O)(=O)c1ccccc1	16
Cc1[nH]nc(N2CCCCC2)c1[N+](=O)[O-]	-6.37
Cn1cnnc1SCC(=O)N1N=C2/C(=C/c3ccco3)CCCC2C1c1ccco1 (stereo not drawn)	-25.6

Compound	hERG current change (%, negative = inhibition) at 10uM [%]
CC1(C)COC(/C=C/c2ccc([N+](=O)[O-])cc2)=N1	-26.1
O=c1cc(N2CCCCC2)c(-c2ccccc2)nn1Cc1cccc(Cl)c1	0.996
COc1ccc(CN2CCN(S(=O)(=O)c3ccc(F)cc3)CC2)cc1OC.O=C(O)C(=O)O	7.33
CCc1ccccc1N1CN(Cc2cccnc2)CNC1=S	3.35
O=C(CN1CCN(c2ccccc2)CC1)NCc1ccc(F)cc1	-11
O=C(c1cc2ccccc2oc1=O)N(Cc1ccco1)Cc1cccs1	-58.3
COc1ccc(-c2noc(CCC(=O)Nc3cc(OC)ccc3OC)n2)cc1	-14.7
COc1ccc(NC(=O)CCN2CCCCCC2)cc1	-12.3
CCOc1cc(CNC(C)(C)C)ccc1OCC(=O)Nc1cccc(C(F)(F)F)c1.Cl	-13.7
COc1ccc(CNC(=O)C2CC(=O)N(C3CCCCC3)C2)cc1 (stereo not drawn)	13.7
Cc1cccc(N(C(=O)c2csnn2)C(C(=O)NCc2ccccc2)c2ccc(C)o2)c1 (stereo not drawn)	-54.6
Cc1cc(C)nc(NS(=O)(=O)c2cccs2)c1	3.36
Cc1nn(-c2ccccc2)c2c1C(O)CC(C)(C)C2 (stereo not drawn)	17.8
Cc1oc(-c2cccc3ccccc23)nc1CN1CCN(c2ncnc3ccccc23)CC1	-11.9
c1ccc(CN2CCN(c3ncnc4c3[nH]c3ccccc34)CC2)cc1	-62.5
Cl.Clc1ccc(OCCCCN2CCc3ccccc3C2)cc1	-68.1
COC1CCN(Cc2c(C(=O)N3CCN(C4CCCCC4)CC3)nc3ccccn23)CC1	5.42
CC1=C(C(=O)NC(C)c2ccccc2)C2(CCC(C)CC2)OC1=O (stereo not drawn)	-4.71
O=C(O)CN1C(=O)/C(=C\c2cc(Br)ccc2OCc2ccc(Cl)cc2)SC1=S	15.2
CC(NCc1ccc2c(c1)OCO2)c1ccccc1.Cl (stereo not drawn)	10.4
COc1ccc2cc(C(=O)OC(C)C)sc(=O)c2c1OC	2.45
Cc1ccc(C(C(=O)NC2CCCC2)N(C(=O)c2csnn2)C2CCCC2)o1 (stereo not drawn)	-4.91
CCOC(=O)CCCNC(=O)CCNC(=O)c1ccc(OCC(C)C)cc1	3.61
O=C(C1CCCCC1)N1CCCC(c2nc3c(nnn3Cc3ccccc3)c(=O)[nH]2)C1 (stereo not drawn)	-8.73

Compound	hERG current change (%, negative = inhibition) at 10uM [%]
Cc1ccc(-n2nc3c(=O)n(C(C)C(=O)NCc4ccc(Cl)cc4)nc(C)c3c2C)cc1 (stereo not drawn)	-63.5
COc1ccccc1CC(=O)N1CCN(c2cccc(C(F)(F)F)c2)CC1	-9.71
Cc1c(CCOC(=O)c2cc([N+](=O)[O-])cc([N+](=O)[O-])c2)sc[n+]1CC(=O)c1ccccc1.[Cl-]	5.96
Cc1nn(Cc2ccccc2)c(C)c1C(=O)NCc1ccccc1	6.55
COc1ccc(C(=O)N/N=C/c2ccc(OC)c(CN3CCN(c4ccc(F)cc4)CC3)c2)cc1	-74.2
CCN(CC)CC(=O)N1CCCC(C(=O)c2ccccc2OC)C1 (stereo not drawn)	-10.3
Cl.O=C(c1ccco1)N(CCCN1CCOCC1)c1nc(-c2ccc(F)cc2)cs1	-29.4
CCOc1ccc(S(=O)(=O)N2CCOCC2)cc1NC(=O)CN1C(=O)NC2(CCCC2)C1=O	5.87
CC(=O)Nc1ccc(NC(=O)c2ccc(-c3ccc([N+](=O)[O-])cc3)o2)cc1	-14.5
Cn1c(CN2CCOCC2)nnc1SCC(=O)NC1CCCCC1	17.7
CCOC(=O)N1CCC(N2Cc3cccc(C(=O)NC(C)c4ccc5c(c4)OCCO5)c3C2=O)CC1 (stereo not drawn)	-67.5
Cc1cc(C)n(-c2nc3ccccc3nc2N2CCN(S(=O)(=O)c3ccc(F)c(C)c3)CC2)n1	9.54
CCCc1ccc2oc(C(=O)N3CCCC3)c(C)c2c1	-7.11
COc1ccc(NS(=O)(=O)c2cccc(C(=O)NNC(=O)c3ccccc3OC)c2)cc1	-16.4
Cn1cccc1-c1nc2ccccc2n1Cc1ccccc1	-29.1
CCN(CC)CCCNc1oc(/C=C/c2ccccc2)nc1C#N	-71
O=C(NC1CCCC1)C(NS(=O)(=O)c1cccc2nsnc12)c1ccccc1 (stereo not drawn)	-10.5
CCN(Cc1ccncc1)C(=O)c1ccc(Br)o1	1.66
Cc1ccc(/C(O)=C/C(=O)C(=O)NNC(=O)C(O)(c2ccccc2)c2ccccc2)cc1	14.5
COC(=O)c1ccc(OC)c(CSc2nnc(COc3ccc(OC)cc3)o2)c1	-27.1
CCN(CC)CCNC(=O)c1c(O)c2ccccc2n(Cc2ccccc2)c1=O.Cl	-63
Cl.N=c1sccn1CC(=O)NCCc1ccc(Cl)cc1	-26.3
CCOc1ccc(-n2c(SCc3nc(-c4ccc(C)cc4)no3)nnc2-c2ccncc2)cc1	-73.2
O=S(=O)(N1CCCCC1)N1CCN(CC(O)COc2ccc3cc(Br)ccc3c2)CC1 (stereo not drawn)	7.33

Compound	hERG current change (%, negative = inhibition) at 10uM [%]
CN(C)CCCN(CCCNC(=O)/C=N/O)Cc1ccccc1	1.31
O=C(CN1CCC(C(O)(c2ccccc2)c2ccccc2)CC1)Nc1ccccc1	-42.1
Cc1ccccc1CNC(=O)c1cc2ccccc2o1	3.09
Cc1noc(NS(=O)(=O)c2ccc(NC(=O)CSc3nc4ccccc4s3)cc2)c1C	-2.99
COc1cc(C=O)ccc1OCCSc1ccc(C)cc1	-3.13
O=C(C(NS(=O)(=O)c1cccc2nsnc12)c1ccccc1)N1CCN(c2ccccn2)CC1 (stereo not drawn)	-64.8
CC(CCc1ccc(O)cc1)NC(c1ccccc1)c1ccc(Cl)cc1 (stereo not drawn)	-14.3
Cc1cccn2c(=O)c(C=O)c(N3CCN(c4ccc(F)cc4)CC3)nc12	-22.1
Cc1nn(C(C)C(=O)NCCCc2ccccc2)c(=O)c2nn(-c3ccccc3)c(C)c12 (stereo not drawn)	-20
Cc1ccc(CS(=O)Cc2ccc(C(=O)N3CCN(c4ccccc4)CC3)o2)cc1 (stereo not drawn)	-14.8
Cc1cc(C)n2nc(C(=O)OCC(=O)Nc3ccc4c(c3)OCCO4)nc2n1	3.56
O=C(NCc1ccc(C(F)(F)F)cc1)C1CC(c2ccccc2[N+](=O)[O-])=NO1 (stereo not drawn)	-46.1
Cc1c(C(=O)NCc2ccco2)oc2ccccc12	-6.97
CC(OC(=O)c1ccc(-n2cnnn2)cc1)C(=O)Nc1ccccc1F (stereo not drawn)	-23.2
O=C(N/N=C1/SCC(=O)N1Cc1ccco1)c1ccccc1F	20.1
O=C1CC(c2ccccc2)n2nc(NC(=O)C3CCCO3)nc2N1 (stereo not drawn)	-10
O=C(c1ccc([N+](=O)[O-])cc1)N1CCN(C(=O)C2CCCCC2)CC1	-28.5
CSc1ccc(CN2CCCC(N3CCN(c4ccccc4)CC3)C2)cc1 (stereo not drawn)	-64.2
COc1ccccc1N1CCc2c(C)nc3c(OC)cccc3c21	-61
Cc1nn(-c2ccccc2)c2c1C(c1cccc([N+](=O)[O-])c1)N(c1ccccc1)C(=O)N2 (stereo not drawn)	11.1
COCCCn1c(SCC(=O)Nc2ccccc2)nnc1-c1ccncc1	-6.82
